Among the data in PubChem BioAssay (NCI) are growth values, retold here.

Among the test systems are SR leukemia; RPMI-8226 leukemia; OVCAR-8 ovarian; OVCAR-4 ovarian; SK-OV-3 ovarian; IGROV1 ovarian; OVCAR-3 ovarian; HS 578T breast; NCI/ADR-RES ovarian; BT-549 breast; MDA-MB-435 melanoma; SW-620 colon; MCF7 breast; HCT-116 colon; HCC-2998 colon; KM12 colon; T-47D breast; OVCAR-5 ovarian.
Common to all, as to test: NCI-60 one-dose screen, 48 h (100 = growth as untreated, 0 = no growth, -100 = all killed)
Conditions in all cases: 10 µM unless noted

The panel holds about 83,000 compounds, 20% with a hit somewhere; the sample as a whole holds those more often.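 The test compound was applied at a single concentration to cells in 96-well plates for 48 hours, and percent growth was recorded.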 Unmarked numbers belong to inactive results. Activity calls are given as the source filed them. Rule for the calls: active = growth percent below 10; inactive = the rest.

Consider `CCN(CC)CCN(CCN(CC)CC)c1ccccc1`, for which the growth with SR leukemia was 111%; in the assay with RPMI-8226 leukemia it was 103%; with OVCAR-8 ovarian, 91.4%; with OVCAR-4 ovarian, 101%; in the assay on SK-OV-3 ovarian, 92.7%; in the assay with IGROV1 ovarian, 90%. For the same compound, the growth with OVCAR-3 ovarian was 109%; with HS 578T breast, 89.2%; with NCI/ADR-RES ovarian it was 100%; in the assay with BT-549 breast, 54.3%; in the assay on MDA-MB-435 melanoma, 103%; in the assay on SW-620 colon, 95.8%. Further, the growth in the assay on MCF7 breast is 100%; in the assay with HCT-116 colon, 74.6%; with HCC-2998 colon, 91.5%; in the assay with KM12 colon it was 108%.
With `CC1(C)OC(=O)C(=Cc2cccc(Br)c2)C(=O)O1`, the growth with SR leukemia is 99.7%; with RPMI-8226 leukemia it was 97.4%; in the assay on OVCAR-8 ovarian, 98.4%; in the assay on OVCAR-4 ovarian it was 114%; with SK-OV-3 ovarian, 109%; in the assay on IGROV1 ovarian, 102%. The growth is 107% in the assay with OVCAR-3 ovarian; 90.8% in the assay on HS 578T breast; 107% with NCI/ADR-RES ovarian; 92.7% with T-47D breast; 108% with BT-549 breast; 108% with MDA-MB-435 melanoma. Further, the growth in the assay with SW-620 colon is 102%; with MCF7 breast it was 102%; in the assay on HCT-116 colon, 102%; in the assay with HCC-2998 colon it was 113%; with KM12 colon, 111%.
`CN(Cc1cnc2nc(N)nc(N)c2n1)c1c(Cl)cc(C(=O)NC(CCC(=O)O)C(=O)O)cc1Cl` (stereo not drawn): the growth is 45.3% in the assay on RPMI-8226 leukemia; 17.8% in the assay with OVCAR-8 ovarian; 55.1% with OVCAR-4 ovarian; 56.3% with SK-OV-3 ovarian; 48.1% in the assay on OVCAR-3 ovarian; 66.1% in the assay on HS 578T breast. Also, the growth was 35.1% with NCI/ADR-RES ovarian; 53.2% in the assay with T-47D breast; 21.9% in the assay with BT-549 breast; 25.7% in the assay on MDA-MB-435 melanoma; 29.1% with SW-620 colon; 19.2% with MCF7 breast. Besides, the figures for the growth with HCT-116 colon, with HCC-2998 colon and with KM12 colon were 18.9%, 20.9% and 29.6%, respectively.
For the compound `O=C(N/N=C/c1ccc(Cl)cc1Cl)c1ccc2nc(-c3ccc(Cl)cc3)[nH]c2c1`, the growth with RPMI-8226 leukemia is 2.83% (active); in the assay on OVCAR-8 ovarian it was 14.2%; in the assay on OVCAR-5 ovarian, 23.7%; in the assay on OVCAR-4 ovarian it was -17.9% (active); with SK-OV-3 ovarian it was 49.8%; in the assay on IGROV1 ovarian, -27.4% (active). The growth in the assay with OVCAR-3 ovarian was -52.9% (active); in the assay on HS 578T breast it was 33%; in the assay on NCI/ADR-RES ovarian, 41.2%; in the assay with T-47D breast, -13.1% (active); with BT-549 breast, 113%; with MDA-MB-435 melanoma, 38.8%. In addition, the growth was -28.3% (active) with SW-620 colon; -20% (active) with MCF7 breast; -1.88% (active) in the assay with HCT-116 colon; 3.69% (active) in the assay on HCC-2998 colon; -29.1% (active) with KM12 colon.
`C=C1C(=O)O[C@H]2[C@H]1CC/C(COC(=O)/C=C\C(=O)NCc1ccc(Cn3c(=O)sn(-c4ccccc4)c3=O)cc1)=C\CC[C@@]1(C)O[C@@H]21`: the growth in the assay on RPMI-8226 leukemia was 40.5%; in the assay on OVCAR-8 ovarian, 91.2%; with OVCAR-5 ovarian, 98.3%; in the assay on OVCAR-4 ovarian, 85%; in the assay on SK-OV-3 ovarian it was 108%; with IGROV1 ovarian, 77.4%. Besides, the growth with OVCAR-3 ovarian was 39.5%; in the assay on HS 578T breast, 90.3%; with NCI/ADR-RES ovarian, 111%; in the assay with T-47D breast it was 67.9%; in the assay on BT-549 breast, 93.5%; in the assay with MDA-MB-435 melanoma it was 67.7%. Further, the growth in the assay on SW-620 colon is 19.9%; in the assay on MCF7 breast, 53.7%; with HCT-116 colon, 33.6%; in the assay on HCC-2998 colon, 105%; with KM12 colon, 106%.
As to `O=C(CCCCNC(=O)c1cc(=O)c(O)co1)Nc1ccccc1`, the growth in the assay on RPMI-8226 leukemia is 50.4%; in the assay with OVCAR-8 ovarian it was 93.6%; with OVCAR-5 ovarian, 119%; with OVCAR-4 ovarian it was 79.3%; with SK-OV-3 ovarian, 119%; in the assay with IGROV1 ovarian, 99%. Besides, the growth in the assay on OVCAR-3 ovarian was 47.4%; in the assay on HS 578T breast, 92.9%; in the assay on NCI/ADR-RES ovarian it was 87%; with T-47D breast it was 34.6%; in the assay on BT-549 breast, 98.4%; with MDA-MB-435 melanoma it was 98.1%. In addition, the growth was 45.8% in the assay on SW-620 colon; 66.1% in the assay on MCF7 breast; 30% with HCT-116 colon; 110% with HCC-2998 colon; 99.7% in the assay on KM12 colon.
Turning to `CCOC(=O)/C=C/c1c(C)[nH]c(=O)[nH]c1=O`, the growth in the assay on RPMI-8226 leukemia is 110%; in the assay with OVCAR-8 ovarian it was 83.2%; with OVCAR-5 ovarian, 71.8%; in the assay with OVCAR-4 ovarian, 97.5%; in the assay with SK-OV-3 ovarian, 99.4%; in the assay with IGROV1 ovarian, 112%. Moreover, the growth in the assay on OVCAR-3 ovarian is 118%; in the assay on HS 578T breast it was 105%; in the assay on NCI/ADR-RES ovarian, 81.9%; with T-47D breast, 102%; in the assay on BT-549 breast, 99.1%; in the assay with MDA-MB-435 melanoma, 109%. Also, the growth is 56.7% in the assay with SW-620 colon; 69.6% in the assay on MCF7 breast; 53% in the assay with HCT-116 colon; 107% with HCC-2998 colon; 93.4% in the assay with KM12 colon.
As for `CN(C)c1ccc(/C=C2/C=C(c3ccccc3)OC2=O)cc1`, the growth in the assay with RPMI-8226 leukemia is 84%; in the assay with OVCAR-8 ovarian, 100%; with OVCAR-5 ovarian, 108%; in the assay on OVCAR-4 ovarian it was 93.4%; with SK-OV-3 ovarian, 93.9%; in the assay on IGROV1 ovarian, 74.7%. In addition, the growth was 73.7% with OVCAR-3 ovarian; 101% with HS 578T breast; 73.1% in the assay with NCI/ADR-RES ovarian; 86.9% with T-47D breast; 98.6% in the assay with BT-549 breast; 21.7% in the assay with MDA-MB-435 melanoma. For the same compound, the growth is 95.2% in the assay on SW-620 colon; 56.6% with MCF7 breast; 100% in the assay with HCT-116 colon; 95% in the assay on HCC-2998 colon; 63.5% with KM12 colon.
